Only some compounds are listed: those with a hit (about 5.6% of all), similar ones and a draw of the others.
Six1-Eya2 blk: qHTS Assay for Inhibitors of the Six1/Eya2 Interaction; Homeobox protein SIX1 (Homo sapiens) + Protein phosphatase EYA2 (Homo sapiens), …; AlphaScreen GST-Six1/His-Eya2 binding, biochemical; active compounds read low; activity change, % (no concentration beside the values); hit rate 0.56% among 360,000; AID 651725, 2012; in the data active means activity change below about -65%; inconclusive means mostly about -30% to -63%
Target sequence (O00167 whole entry, looked up): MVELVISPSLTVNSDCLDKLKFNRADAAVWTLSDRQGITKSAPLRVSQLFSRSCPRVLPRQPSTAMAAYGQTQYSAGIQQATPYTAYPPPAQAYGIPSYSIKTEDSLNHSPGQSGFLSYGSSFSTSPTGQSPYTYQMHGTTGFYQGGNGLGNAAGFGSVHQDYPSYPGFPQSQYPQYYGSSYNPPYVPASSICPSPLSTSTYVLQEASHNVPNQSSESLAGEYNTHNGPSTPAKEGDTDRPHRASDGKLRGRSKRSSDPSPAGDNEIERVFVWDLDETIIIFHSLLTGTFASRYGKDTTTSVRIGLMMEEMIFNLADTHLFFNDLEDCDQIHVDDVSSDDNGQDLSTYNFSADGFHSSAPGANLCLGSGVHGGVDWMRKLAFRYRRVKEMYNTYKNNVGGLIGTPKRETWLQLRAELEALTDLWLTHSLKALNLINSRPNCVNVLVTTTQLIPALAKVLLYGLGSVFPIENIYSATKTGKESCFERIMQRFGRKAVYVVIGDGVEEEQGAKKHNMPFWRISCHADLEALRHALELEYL
Target sequence (Q15475 whole entry, looked up): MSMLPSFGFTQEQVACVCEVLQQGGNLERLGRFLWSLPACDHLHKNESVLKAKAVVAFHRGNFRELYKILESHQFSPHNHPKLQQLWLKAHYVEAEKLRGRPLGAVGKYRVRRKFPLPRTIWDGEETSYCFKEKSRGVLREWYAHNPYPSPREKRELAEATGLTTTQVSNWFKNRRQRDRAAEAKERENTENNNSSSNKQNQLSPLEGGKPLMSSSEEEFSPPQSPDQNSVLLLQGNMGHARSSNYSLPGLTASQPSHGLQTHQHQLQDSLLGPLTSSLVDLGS
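Compounds are tested against tagged Six1 and Eya2 proteins bridged by glutathione donor and nickel acceptor beads; after a one-hour incubation at 37 °C without light, AlphaScreen emission is recorded.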
RORg inh: qHTS for inhibitors of ROR gamma transcriptional activity; Nuclear receptor ROR-gamma (Mus musculus), P51450; Drosophila S2 Gal4-RORgamma UAS-luciferase reporter, 20 h; Potency, µM (titrated, usually from 53.6 µM), inactives show top-dose activity change, negative = inhibition, most hits filed as inhibitors; hit rate 5.4% among 310,000; AID 2551, 2010; further: potency means the concentration at half of the fitted maximal effect; nearly all actives have a fitted effect of over 60% in size
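Stable Schneider cell line, Gal4 DNA-binding domain fused to ROR gamma, UAS-luciferase. Cmpd 1 hr RT → CuSO4 700 uM final → 20 hr RT → luciferase reagent 10 min → luminescence.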
VP16 counter: VP16 counterscreen qHTS for inhibitors of ROR gamma transcriptional activity; Drosophila S2 Gal4-VP16 UAS-luciferase, luminescence, 20 h; Potency, µM (highest dose often 53.6 µM), for inactives: at the highest dose activity, negative = inhibition, usual class: inhibitors; hit rate 3.5% among 310,000; AID 2546, 2010;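 further: Gal4-VP16 expression switched on by copper sulfate through the metallothionein promoter; potency means the concentration at half of the fitted maximal effect; nearly all actives have a fitted effect of over 50% in size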
CtBP-E1A inh: qHTS Assay for Inhibitors of the CtBP/E1A Interaction | hit rate 0.49% among 340,000 | activity change, % (concentration not given with the values) | CtBP / adenovirus E1A interaction (AlphaScreen) | AlphaScreen GST-E1A/His-CtBP binding, 1536-well; active compounds read low | AID 651724, 2012; in the data active means activity change below about -65%; inconclusive means mostly about -30% to -63%
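In 5 uL wells, 23 nL compound meets equimolar GST-E1A and His-CtBP (5X stock 125 nM each) for 2 h, 37 °C. Beads (5X, 50 ug/mL) then 1 h, 37 °C, dark.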
PKM2 activator: qHTS Assay for Activators of Human Muscle isoform 2 Pyruvate Kinase | Pyruvate kinase PKM (Homo sapiens), P14618 | hit rate 0.34% among 260,000 | purified PKM2, Kinase-Glo ATP luminescence, activation; response scale: 0% is enzyme alone, no compound | AID 1631, 2009 | Potency, µM (series often up to 57.5 µM), without a hit: at the top dose activation, most hits filed as activators; further: potency means the concentration at half of the fitted maximal effect; nearly all actives have a fitted effect of over 55% in size
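Kinase-Glo luminescence reports ATP generated from ADP (0.1 mM) and PEP (0.5 mM) by purified hPK-M2 after 1 h at room temperature, pH 7.2 imidazole buffer; intermediate enzyme activity allows detecting inhibitors and activators.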
Active calls of the source: *; ? = inconclusive; . = no result given; [ ] = another dose, or the depositor's remark. Unless noted, the call rests on the fitted dose curve; in most records, active means well fitted curve in the direction sought with a large enough effect; inconclusive means small, poorly fitted or top-dose-only effect, or another doubt; inactive means no such curve, though single readings can be large; an effect the other way counts as inactive or inconclusive. On the % scale 0 is the no-effect control and ±100 the full control effect.

SMILES	Six1-Eya2 blk	RORg inh	VP16 counter	CtBP-E1A inh	PKM2 activator
CCOC(=O)CSc1nnc(-c2ccc(OC)cc2OC)o1	4	8.9µM*	?	-6	-6%
NC(=O)CCC1NC(=O)C(Cc2ccccc2)NC(=O)C(Cc2ccc(O)cc2)NC(=O)CCSSCC(C(=O)N2CCCC2C(=O)NC(CCCN=C(N)N)C(=O)NCC(N)=O)NC(=O)C(CC(N)=O)NC1=O (stereo not drawn)	.	5%	0%	.	.
NC(=S)C1COc2ccccc2O1 (stereo not drawn)	7	13µM*	-29%	-3	0%
CC1CC2=C(NC(=S)NC2c2cccc(F)c2)/C(=C/c2cccc(F)c2)C1 (stereo not drawn)	?	1µM*	4.5µM*	-20	-1%
Cc1cc2nc(C3CCCN(C(=S)Nc4ccccc4C)C3)[nH]c2cc1C (stereo not drawn)	-1	20µM*	-15%	-5	1%
CC(C)C[C@H]1CN([C@@H](CC(C)C)CN2CCC[C@@H]2CN2C(=S)NC[C@@H]2Cc2ccc(O)cc2)C(=S)N1CC1CCCCC1	-12	.	.	-4	.
O=S(=O)(c1ccc(Br)s1)N1CCN(c2ccc(F)cc2)CC1	-6	?	4%	-18	1%
Brc1cc2c(cc1/C=N/Nc1nc3ccccc3s1)OCO2	-1	4.5µM*	?	4	-10%
CC(C)c1ccc(NC(=S)N2CCCC2)cc1	4	10µM*	?	8	-8%
O=C(CCCN1C(=O)/C(=C/c2ccccc2Cl)SC1=S)Nc1cccnc1	-25	0.22µM*	-101%	0	8%
CC(C)c1ccc(NC(=O)Nc2nc(C(N)c3ccccc3Cl)cs2)cc1 (stereo not drawn)	-5	.	.	-2	.
O=C(CC1S/C(=N/N=C/C=C/c2ccccc2)NC1=O)Nc1ccc(Cl)c(Cl)c1 (stereo not drawn)	-1	5.6µM*	7.9µM*	4	4%
Nc1[nH]ncc1-c1ccc(F)cc1	9	-9%	25%	-17	2%
CCN(CC(=O)NCc1cccs1)C(=O)c1ccc(OC)c(OC)c1	1	.	.	8	.
O=C(Nc1ccccc1)c1nc[nH]c1C(=O)Nc1ccccc1F	1	.	.	-18	.
N=C1C(c2ccccc2)=C(O)CN1c1cccc(S(=O)(=O)N2CCOCC2)c1	0	10%	-4%	0	3%
CCCn1c(=O)c(C(=O)Nc2ccccc2)c(O)c2ccccc21	8	0%	?	9	7%
Cc1ccccc1NC(=S)NC1CCN(Cc2ccccc2)CC1	-4	18µM*	?	-4	-5%
O=C(Nc1nc2c(F)cc(F)cc2s1)c1ccccn1	10	0.22µM*	2µM*	?	-22%
COC(=O)CCC(=O)NNC(=O)CCCOc1ccc(Cl)cc1Cl	-2	12%	?	5	-2%
COCCNC(=O)CN1C(=O)/C(=C/c2ccccc2)Oc2ccc(C(C)(C)C)cc21	16	22%	-8%	.	.
CCOC(=O)c1ccc(NC(=O)c2nc[nH]c2C(=O)NCCCCNC(=O)c2[nH]cnc2C(=O)Nc2ccc(C(=O)OCC)cc2)cc1	12	.	.	4	.
Cc1ncc(COCc2ccccc2)c(CO)c1OCc1ccccc1	-4	.	.	14	.
CCc1nc2ccc(C(=O)N(C)CCN(C)C)cn2c1N(C)CCC(C)C	0	.	.	7	.
Cc1c(F)cccc1NS(=O)(=O)c1ccc2c(c1)c(=O)n(C)c(=O)n2C	?	23%	9%	?	3.5µM*
S=C(Nc1ccccc1)Nc1ccccc1Br	7	?	30%	1	6%
COc1ccc(Nc2c3c(nc4c(-c5ccccc5)c(C)nn24)CCC3)cc1	11	3.2µM*	3.5µM*	5	-1%
COc1ccc(OC)c(S(=O)(=O)Nc2cc3c4c(c2)C(C)C(=O)N4CCC3)c1 (stereo not drawn)	0	.	.	7	.
COP(=O)(OC)OC(C(=O)c1ccccc1)c1ccccc1 (stereo not drawn)	0	.	.	3	.
NC(=O)NC(=O)CC1S/C(=N/N=C2/NC(=O)CS2)NC1=O (stereo not drawn)	-78*	-29%	1%	?	-7%

Assay outcomes from PubChem BioAssay.
